# Bioassay records as filed in PubChem.
# A selection: hits, their analogues and other compounds. The true share with any hit is near 2.7%.
# A549 viability: Nrf2 qHTS screen for inhibitors: counterscreen for cytotoxicity. Potency, µM (doses to about 46 µM), actives largely listed as inhibitors. A549 ARE-Fluc cells, CellTiter-Fluor viability, 18-24 h. actives 0.16% (n = 390,000). AID 504648, 2011
#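 A549 ARE-Fluc cells in 5% FBS OPTI-MEM, 5000 cells/well, rested 2 h then exposed to compounds in concentration-response for 18-24 h at 37 °C. Viability by CellTiter-Fluor fluorescence (Ex 405/Em 525) after 30 min; luciferase luminescence (BugLite, 15 min, RT) read afterwards.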
# IDH1 R132H inh: qHTS for Inhibitors of mutant isocitrate dehydrogenase 1 (IDH1): qHTS; Potency, µM (highest dose often 76.6 µM), actives largely listed as inhibitors; actives 0.093% (n = 390,000); Isocitrate dehydrogenase [NADP] cytoplasmic (Homo sapiens), O75874; IDH1-R132H enzyme, NADPH consumption, diaphorase/resazurin fluorescence; note: nearly all actives have a fitted effect of over 65% in size
# Target sequence (O75874 whole entry R132H, stated change not applied): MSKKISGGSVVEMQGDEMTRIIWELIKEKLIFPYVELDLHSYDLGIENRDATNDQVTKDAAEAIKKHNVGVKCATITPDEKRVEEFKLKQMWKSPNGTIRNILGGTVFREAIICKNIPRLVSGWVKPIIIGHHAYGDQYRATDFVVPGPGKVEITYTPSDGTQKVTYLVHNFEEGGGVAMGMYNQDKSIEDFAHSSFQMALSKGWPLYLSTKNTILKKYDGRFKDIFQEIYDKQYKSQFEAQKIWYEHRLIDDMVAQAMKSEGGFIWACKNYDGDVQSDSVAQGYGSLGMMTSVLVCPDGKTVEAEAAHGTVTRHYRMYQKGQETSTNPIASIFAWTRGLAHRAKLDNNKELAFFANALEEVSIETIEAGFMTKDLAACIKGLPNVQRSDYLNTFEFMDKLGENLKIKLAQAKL
#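 IDH1-R132H (0.5 ug/mL dispensed) in pH 7.5 Tris buffer was preincubated 30 min with compound, then given a substrate mix of 0.016 mM NADPH and 2 mM alpha-KG for 80 min at room temperature; remaining NADPH was read by diaphorase/resazurin fluorescence.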
# Nrf2 block: Nrf2 qHTS screen for inhibitors. AID 504444, 2011. actives 2.1% (n = 360,000). Potency, µM (top dose mostly 46 µM), most hits filed as inhibitors. A549 ARE-Fluc reporter, luciferase luminescence, 18-24 h; note: nearly all actives have a fitted effect of over 60% in size
#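 Two sequential reads on A549 ARE_Fluc cells exposed to compound for 18-24 h: a CellTiter-Fluor fluorescence read for viability, then a luciferase luminescence read for Nrf2/ARE activity.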
# ALOX12 inh: Primary qHTS assay for inhibitors of human arachidonate 12S-lipoxygenase (ALOX12): Round 2 | actives 1.1% (n = 580,000) | Potency, µM (titrated, usually from 108 µM), usual class: inhibitors | Polyunsaturated fatty acid lipoxygenase ALOX12 (Homo sapiens), P18054 | purified 12hLO, xylenol orange hydroperoxide absorbance
#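 Purified human 12hLO (150 nM final) in 25 mM Hepes, 0.01% Triton X-100, pH 7.0 was preincubated 15 min at room temperature with compound. Then 40 uM arachidonic acid was added, 30 min. Hydroperoxide was read by Fe-XO absorbance ratio 573/405 nm.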
# Nrf2 ARE act: qHTS of Nrf2 Activators. AREc32 ARE-luciferase reporter (MCF7-derived line), luminescence, 24 h. Potency, µM (series often up to 46.1 µM), hits mostly activators. actives 0.31% (n = 410,000). AID 624171, 2012; note: nearly all actives have a fitted effect of over 65% in size
#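 Steps: seed AREc32_Fluc cells (1000/well, 5% FBS OPTI-MEM); incubate overnight at 37 deg C; add 23 nL compound; incubate 24 hr; add Steady-Glo; hold 30 min RT; read luminescence.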
# LDHA block: qHTS assay for inhibitors of human lactate dehydrogenase; purified LDHA, NADH/diaphorase-resazurin fluorescence; active compounds read low; activity change, % (values are at about 110 or 230 µM); actives 0.15% (n = 480,000); in the data active = activity change below about -30%; inconclusive = mostly about -25% to -30%
#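 Resorufin fluorescence (ex540/em590), read at 0 and 20 min after diaphorase/resazurin addition, reports the NADH left after a 5 min room-temperature reaction of 2 nM human LDH5 with 0.06 mM NADH and 0.2 mM pyruvate.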
# Numbers stand for hits; 0 = inactive; ? = inconclusive; - = no result given. Unless noted, calls come from the whole dose curve; as a rule, active = well fitted curve in the direction sought with a large enough effect; inconclusive = small, poorly fitted or top-dose-only effect, or another doubt; inactive = no such curve, though single readings can be large; an effect the other way counts as inactive or inconclusive.
SMILES,A549 viability,IDH1 R132H inh,Nrf2 block,ALOX12 inh,Nrf2 ARE act,LDHA block
CCCCn1c(SCc2nnc(-c3ccccc3)o2)nc2c1c(=O)n(C)c(=O)n2C,0,0,10.3µM,0,0,0
CC(C(=O)NC(=O)NC12CC3CC(CC(C3)C1)C2)n1cnc2c1c(=O)n(C)c(=O)n2C (stereo not drawn),-,-,-,0,-,-31
O=C(NC(=S)Nc1ccc(S(=O)(=O)Nc2nccs2)cc1)c1ccc(F)c(F)c1,0,0,0,10µM,0,0
CCOC(=O)c1sc(Nc2ccc(C(C)=O)cc2)nc1C,-,-,-,?,-,0
CC(=O)Nc1ccc(/C(N=Nc2ccccc2)=N/N=C(N)N)cc1,0,0,?,40µM,0,0
CCCCNC(=O)c1cnc(Cc2c[nH]c3ccccc23)c(I)c1,-,-,-,39.8µM,-,-
CCNc1ccc(S(=O)(=O)N(C)C)cc1[N+](=O)[O-],0,0,0,45µM,0,-37
C/C(=N\Nc1cccc(C(F)(F)F)c1)c1ccc(O)cc1,0,0,0,35.5µM,0,0
CCOC(=O)c1c(NC(=O)COC(=O)Cc2ccccc2[N+](=O)[O-])sc(C(=O)N(C)C)c1C,0,0,0,0,0,0
CCCCCCC#CC#Cc1cccc(C(=O)O)c1,-,-,-,0,-,0
O=S(=O)(c1c(Cl)cc(Br)cc1Cl)N1CCN(C(=S)NC2CC2)CC1,0,0,11.6µM,0,0,0
Cc1ccc(C(=O)OCc2nc3ccccc3s2)o1,0,0,?,?,10µM,0
COc1ccc(N(C(=O)Cc2cccs2)C(C(=O)NC2CCCC2)c2ccncc2)cc1 (stereo not drawn),0,0,?,0,0,0
Cc1ccc(C(C#N)c2ccc3c(C(F)(F)F)cc(C(F)(F)F)nc3n2)cc1 (stereo not drawn),?,0,?,0,0,0
Cc1c(N/N=C(\C#N)C(=O)c2ccccc2)c(=O)n(-c2ccccc2)n1C,20.6µM,0,?,?,0,0
O=C(c1ccc(Cl)c(S(=O)(=O)N2CCCCC2)c1)N1CCCCC1,0,0,0,0,0,0
CCN(CC(=O)Nc1cccc(OC)c1)c1ncnc2sc(C)c(C)c12,0,0,21µM,0,0,0
CN(C1CCCCC1)S(=O)(=O)c1ccc(NC(=O)C2CCCCC2)cc1,0,0,23µM,0,0,0
COc1nn(C)c2nc(C)c(CCC(=O)NC(C)C(C)C)c(C)c12 (stereo not drawn),-,-,-,0,-,0
CC(=O)N1CCN(c2oc(/C=C/c3ccc(Cl)cc3)nc2C#N)CC1,-,-,-,0,-,0
O=C(O)c1ccc(N/N=C/c2ccc(-c3ccccc3)cc2)cc1,?,0,?,?,0,0
CCC(C)c1ccc(NC(=S)Nc2ccc(OC)cc2)cc1 (stereo not drawn),0,0,?,44.7µM,0,0
Oc1ccc(-n2nnnc2SCc2ncc(-c3ccccc3)o2)cc1,-,-,-,?,-,0
CCC1CCCCN1C(=O)Cn1c(=O)n(-c2ccc(F)c(C)c2)c(=O)c2sccc21 (stereo not drawn),-,-,-,?,-,-39
Cc1ccc(NC(=O)c2sc(-n3nc(C)c(Cc4ccc5c(c4)OCO5)c3C)nc2C)cc1C,0,0,0,0,0,0
SMILES,A549 viability,IDH1 R132H inh,Nrf2 block,ALOX12 inh,Nrf2 ARE act,LDHA block
O=C(/C=C/c1ccc(O)c(O)c1)c1ccc(S(=O)(=O)N2CCCCCC2)cc1,0,?,0,22.4µM,?,0
CCn1nc(C(=O)Nc2ccc(C)c(S(=O)(=O)N3CCOCC3)c2)c2ccccc2c1=O,-,-,-,?,-,0
O=C(CSc1cn(CCNC(=O)c2cccc(C(F)(F)F)c2)c2ccccc12)Nc1ccc2c(c1)OCCO2,?,0,16µM,0,0,0
COc1ccc(C(=O)Nc2ccc3oc(-c4cccnc4)nc3c2)cc1OC,0,0,13µM,0,0,0
CCOC(=O)N1CCC(NS(=O)(=O)c2ccc(C)cc2)CC1,0,0,0,0,0,0
O=C(NCc1ccccn1)c1ccc(COc2ccc(Cl)cc2)o1,0,0,23.1µM,0,0,0
Cc1cccc(C(=O)NC(=S)NNC(=O)COc2c(C)cccc2C)c1,0,0,?,25µM,0,0
Cc1ccc(Nc2nc(-c3cccc(N4C(=O)c5ccccc5C4=O)c3)cs2)cc1,-,-,-,18µM,-,0
CN(Cc1ccsc1)C(=O)Cc1cccc(F)c1,-,-,-,?,-,0
COc1ccc(NC(=O)c2sc3nc(C)nc(N4CCN(c5ccccn5)CC4)c3c2C)cc1Cl,0,0,?,0,0,0
COc1cc(OC)cc(C(=O)NC(=S)Nc2ccc(Cl)c(C(=O)O)c2)c1,0,0,0,28µM,0,0
COc1ccc(NC(=O)C(C)n2nc(-c3ccc(C)cc3)c3c(c2=O)CCCC3)cc1 (stereo not drawn),-,-,-,?,-,0
O=[N+]([O-])c1cc(S(=O)(=O)C(F)(F)F)ccc1N1CCN(c2ccccc2)CC1,0,0,?,0,0,0
CN(Cc1ccccc1)S(=O)(=O)c1ccc(NC(=S)NC(=O)C(C)(C)C)cc1,0,0,0,35µM,0,0
COc1ccc(C2NC(=S)NC3=C2CCc2cc(OC)ccc23)cc1 (stereo not drawn),0,0,?,28.2µM,0,0
CNC(=O)[C@@H](C1CCCCC1)N1CCC[C@H]1C(=O)N1CCN(CCOC)CC1,-,-,-,15.8µM,-,-
NC(=O)[C@H]1C[C@@H](O)[C@H](O)[C@H]2[C@@H]1SC(=Nc1ccc(Cl)cc1)N2CC1CCCCC1,-,-,-,28µM,-,-
COc1ccccc1CCNC(=O)c1ccc(NC(=O)N2CC(C)Sc3ccccc32)cc1 (stereo not drawn),0,0,21µM,0,0,0
COc1ccc(OCC(=O)N2CCC(c3nc4ccccc4s3)CC2)cc1,0,0,0,?,0,0
C[N+](C)(N)CCOCC[N+](C)(C)N,-,-,-,0,-,0
O=C(O)c1ccc(OCc2nnnn2-c2ccc(Br)cc2)cc1,-,-,-,?,-,0
O=C(/C=C\c1ccccc1)Nc1nccs1,0,0,?,0,0,0
CC(Sc1nc2ccccc2o1)C(=O)NC(=O)NC1CCCCC1 (stereo not drawn),-,-,-,0,-,0
COc1cc(/C=C(\CC(=O)O)c2nc3ccccc3s2)ccc1OCC(=O)Nc1ccccc1F,0,0,0,?,0,-34.7
O=C(Nc1nnc(C2CC2)o1)c1ccc(S(=O)(=O)N2CCCCC2)cc1,0,0,?,0,0,0
Cc1ccc(-c2noc(CNc3ccccc3F)n2)cc1,-,-,-,0,-,0
Cc1ccc(Cn2ncc3c(N4CCN(c5ccccc5C)CC4)ncnc32)cc1,?,0,21µM,0,0,0
